Assay results: ChEMBL document CHEMBL3988442, “University of Dundee, Small-Polar-MMV Screening Library” (2021)

Assays:
[1] = molecular target: T1, Aspartate--tRNA(Asp/Asn) ligase (Mycobacterium tuberculosis (strain ATCC 25618 / H37Rv)) (UniProt P9WFW3); test: Assay for Asp RNA synthetase-1 from Mycobacterium tuberculosis; assay type: functional; design: scale not given: direction of the effect not stated beside the values; details: 30 µM; note: in the data most compounds retested in dose-response had high values
T1 sequence (whole entry): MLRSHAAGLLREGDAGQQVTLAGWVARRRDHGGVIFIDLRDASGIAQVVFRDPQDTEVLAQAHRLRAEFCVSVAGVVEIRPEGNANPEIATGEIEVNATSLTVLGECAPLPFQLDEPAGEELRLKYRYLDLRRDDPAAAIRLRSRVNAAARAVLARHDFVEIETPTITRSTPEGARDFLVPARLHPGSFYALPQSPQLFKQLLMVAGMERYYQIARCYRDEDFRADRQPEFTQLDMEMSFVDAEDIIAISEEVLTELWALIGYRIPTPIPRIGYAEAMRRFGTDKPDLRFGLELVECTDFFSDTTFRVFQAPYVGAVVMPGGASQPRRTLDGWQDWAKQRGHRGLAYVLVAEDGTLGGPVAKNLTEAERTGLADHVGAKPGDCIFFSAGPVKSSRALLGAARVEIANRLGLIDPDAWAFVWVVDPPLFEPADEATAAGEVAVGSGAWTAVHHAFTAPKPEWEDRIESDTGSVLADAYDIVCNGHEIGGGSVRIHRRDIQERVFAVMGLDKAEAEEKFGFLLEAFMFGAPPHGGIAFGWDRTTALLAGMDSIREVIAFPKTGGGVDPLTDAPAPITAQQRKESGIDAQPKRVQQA

[2] = molecular target: Shiga toxin 2 (Escherichia coli O157:H7) (UniProt P09385+P09386); test: E. coli 0.157:H7 Shiga Toxin SOP - stx2 screening assay; assay type: functional; design: scale not given: direction of the effect not stated beside the values; details: 30 µM

SMILES | Percent Effect [1] | Percent Effect [2]
Cc1oc(C)c(C(=O)N2CCCN(Cc3cscn3)CC2)c1C | -1.41% | 26.2%
Cc1nc[nH]c1CN1CCN(C(=O)c2cccs2)[C@H]2CS(=O)(=O)C[C@H]21 | -4.62% | 10%
CCOCC(O)CN1CCN(C(=O)c2cccc(F)c2)CC1 (centres undefined) | 0.145% | -5.86%
CN(CC(=O)N1CCCC1Cn1cccn1)c1cnccn1 (centres undefined) | -1.26% | -0.699%
O=C(N1CCCC1)N1Cc2nccn2CC(CN2CCCC2)C1 (centres undefined) | -5.76% | 1.77%
Cn1cc(NS(=O)(=O)c2ccc(OC(F)(F)F)cc2)ccc1=O | 51.5% | -3.73%
COCc1nc(C(=O)N2CCCC2c2noc(C(C)C)n2)cs1 (centres undefined) | 2.63% | -5.18%
O=C(NCc1cncc2c1CCN(Cc1cccs1)C2)C1CC1 | 7.52% | -27.9%
CCC(OC)C(=O)N1CCc2nc(NC)nc(C(=O)N3CCCC3)c2C1 (centres undefined) | 1.34% | -1.38%
CCNC(=O)N1CCN(C(=O)c2cc(Cl)cc3cccnc23)CC1 | -3.21% | -11.9%
Cn1nccc1C(=O)N1CCOC(Cc2cccnc2)C1 (centres undefined) | -0.485% | -23.7%
Cc1ccccc1CSCCn1nc2ccccn2c1=O | -1.33% | 26.4%
CCOCC1CN(Cc2ccoc2)Cc2nn(CC3CC3)cc21 (centres undefined) | 6.32% | -16.8%
O=C(Nc1ccc(F)c(Br)c1)N1CCCC1 | 4.74% | -23.1%
CCc1ccc(C(=O)N2CCC(c3nncn3CC)CC2)cc1 | -2.16% | 7.54%
O=C(c1cccc(=O)[nH]1)N(Cc1ccsc1)CC1CCCO1 (centres undefined) | 0.0781% | -11.1%
CSCC(=O)N1C[C@H]2CC[C@@H]1CN(Cc1ccccc1)C2 | 4.28% | -4.7%
CC(C)c1nnc(CN2CCCC2Cn2cncn2)o1 (centres undefined) | -1.37% | -22.4%
COc1cc(C(=O)N(Cc2cnn(C)c2)C(C)C)ccc1OCC(N)=O | 0.225% | 33%
COCC(c1cccc(C(F)(F)F)c1)N(C)C(=O)c1cc(C)no1 (centres undefined) | -1.95% | 27.2%
Cc1noc(NC(=O)c2ccc(OC(F)(F)F)cc2)n1 | 3.01% | 62.3%
CNS(=O)(=O)c1ccc(C(=O)NCCc2ccccn2)cc1 | 9.16% | 14.4%
COc1ccc(CN2CCn3cc(CN4CCN(C)CC4)nc3C2)cc1 | -1.67% | 10.3%
CC(C)C(C(=O)N1CCC(N(C)c2cccnn2)CC1)n1cncn1 (centres undefined) | -3.21% | 11.4%

SMILES | Percent Effect [1] | Percent Effect [2]
CCNC(=O)N(C)Cc1ccc(SC)c(OC)c1 | 4.58% | 0.0534%
COc1ccc(CN2CCn3cc(Cn4cccn4)nc3C2)cc1 | 6.63% | -37.1%
Cc1ncoc1C(=O)N1C[C@H]2CCC[C@@]2(COCC2CCOCC2)C1 | -1.27% | 3.67%
Cn1c(Cn2cccn2)nnc1C1CCCN(c2ccncc2)C1 (centres undefined) | 1.37% | -3.13%
Cc1cnn(CC(C)NCc2csc(-c3cnn(C)c3)n2)c1 (centres undefined) | 1.91% | -23.5%
COC(=O)c1ccc(C2CC(=O)Oc3cc(C)[nH]c(=O)c32)cc1 (centres undefined) | -5.75% | -8.85%
Cc1ccc2c(n1)N(Cc1cccnc1)CCN(C(=O)C1CCC1)C2 | 14.8% | -15.2%
N#CC1CCCN(c2nc(-c3ccccc3)nc3c2CCNCC3)C1 (centres undefined) | 0.524% | -18.1%
CCc1nc(CN2CCN(C(=O)COCc3ccccc3)CC2)no1 | -1.88% | 2.35%
CC[C@@H]1N(Cc2ccsc2)CCC[C@]12CCC(=O)N2CCOC | -5.67% | 7.49%
O=C(Cc1ccc(O)c(Cl)c1)N1CCCCC1CCn1cccn1 (centres undefined) | -0.725% | -11.4%
Cc1ccccc1-c1cc(C(=O)NCCN2CCCS2(=O)=O)[nH]n1 | -2.39% | -11.4%
Cc1cccc(OCCC(=O)N2CCCN(CC(N)=O)CC2)c1C | -0.457% | 1.67%
Cn1ncc2c1C(COCC1CC1)CN(Cc1ccc(F)cc1)C2 (centres undefined) | -2.09% | -5.43%
CNCC(=O)N1CCCC(c2nccnc2Oc2cccc(F)c2)C1 (centres undefined) | 1.72% | 4.34%
Cc1cccc(C(=O)NCc2ccc(S(N)(=O)=O)cc2)n1 | -0.577% | -16.4%
O=C(NCc1ccoc1)NC1CCCN(c2ncccn2)C1 (centres undefined) | -2.64% | 15.2%
Cc1ccc(C(=O)N2CCC3(CC2)CC(N2CCCC2)C3)cc1 | 0.137% | -9.41%
CNS(=O)(=O)c1ccc(CNC(=O)NCC2CCCO2)cc1 (centres undefined) | 0.75% | 25.4%
CCc1nnc2n1CCN(C(=O)C(C)COCc1ccccc1)C2 (centres undefined) | 0.562% | 31.4%
O=C(Cc1ccc2c(c1)CCCC2)NCCc1ccccn1 | 2.5% | 29.1%
CN(C)C(=O)c1ccc(CNC(=O)NCCN(C)C2CCCC2)cc1 | 1.57% | 14.3%
Fc1ccc(CN2CCCC(Cn3cncn3)C2)c2ncccc12 (centres undefined) | 14.3% | -38.7%
